The sample as a whole holds a higher share of hits than the screen did.
Shiga inhibitor = blocks Shiga toxin action in Vero cells; Vero cells, Shiga toxin protein synthesis inhibition reporter; inhibition, % at 38.7 µM; actives 9.2% (n = 290,000); AID 2315; in the data active = inhibition mostly above about 28%, no sharp cut-off; inactive = mostly below about 43%
TbPYK inhibitor = T. brucei pyruvate kinase inhibition | Potency, µM (titrated, usually from 76.8 µM), hits mostly inhibitors | Q57TT1 | actives 0.12% (n = 410,000) | TbPYK enzyme, Kinase-Glo Plus ATP luminescence, 45 min | AID 624173; also: nearly all actives have a fitted effect of over 50% in size
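Assay buffer: 50 mM TEA pH 7.2, 100 mM KCl, 10 mM MgCl2, 0.05% BSA, 0.01% Tween-20. Pyruvate kinase from T. brucei plus substrate met compound, then ADP (130 uM final). Luminescence was read post 45 min RT.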
Sm TGR inh = inhibitors of Schistosoma mansoni thioredoxin glutathione reductase; Q962Y6; purified TGR, DTNB reduction, TNB absorbance 405 nm; Potency, µM (titrated, usually from 114 µM), most hits filed as inhibitors; actives 3% (n = 360,000); AID 485364; also: nearly all actives have a fitted effect of over 60% in size
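First, TGR (20 nM dispensed) and NADPH were mixed with compound. Second, a 15 min room-temperature incubation followed. Third, further NADPH and then DTNB were added to start the reaction. Finally, TNB absorbance was monitored kinetically.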
LmPK inh = LmPK (Leishmania mexicana) enzyme inhibition. Q27686. Potency, µM (highest dose often 57.5 µM), hits mostly inhibitors. actives 0.37% (n = 290,000). purified LmPK, Kinase-Glo ATP luminescence, 1 h
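ATP generated from ADP (0.1 mM) and PEP (0.5 mM) by 0.1 nM LmPK over 1 h at room temperature (pH 7.2 imidazole buffer) was detected by coupled luciferase luminescence. Values were normalized to uninhibited and no-enzyme wells.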
FBPA Giardia inh = blocks Giardia fructose-bisphosphate aldolase activity; A8B2U2; purified Giardia FBPA; Potency, µM (doses to about 59.6 µM), usual class: inhibitors; actives 0.71% (n = 290,000); also: nearly all actives have a fitted effect of over 55% in size
Target sequence (A8B2U2 whole entry, looked up): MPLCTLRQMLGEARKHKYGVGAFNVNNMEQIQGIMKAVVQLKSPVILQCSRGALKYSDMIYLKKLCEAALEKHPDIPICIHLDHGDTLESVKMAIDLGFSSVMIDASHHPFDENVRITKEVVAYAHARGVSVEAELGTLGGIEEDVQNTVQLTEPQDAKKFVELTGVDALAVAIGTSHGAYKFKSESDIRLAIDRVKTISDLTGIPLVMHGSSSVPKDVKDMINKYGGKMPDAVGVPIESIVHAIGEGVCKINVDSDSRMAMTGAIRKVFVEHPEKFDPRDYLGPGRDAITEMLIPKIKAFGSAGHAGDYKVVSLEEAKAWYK
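40 nM FBPA preincubated 10 min at RT with compound (up to 57.5 uM final), then substrate plus GAPDH/TPI/NAD/arsenate coupling and diaphorase/resazurin added. Fluorescence read after 20 min at RT, 525/598 nm.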
CHX counter = counter-screen for Shiga toxin inhibitors: cycloheximide protein synthesis inhibition. actives 12% (n = 300,000). AID 2314. max response, %. cell reporter, cycloheximide protein synthesis inhibition counterscreen; in the data active = max response mostly above about 13%, no sharp cut-off; inactive = mostly below about 14%; also: read at 38.3 µM for the half of the compounds with a filed dose
A number is an active result; 0 = inactive; ? = inconclusive; - = not tested or not shown. Unless noted, calls follow the shape of the dose curve; as a rule, active = well fitted curve in the direction sought with a large enough effect; inconclusive = small, poorly fitted or top-dose-only effect, or another doubt; inactive = no such curve, though single readings can be large; an effect the other way counts as inactive or inconclusive.

SMILES | Shiga inhibitor | TbPYK inhibitor | Sm TGR inh | LmPK inh | FBPA Giardia inh | CHX counter
Cc1nc(N2CCCC2)ncc1C(=O)Nc1ccccc1 | - | 0 | 0 | - | - | -
COc1ccc(/C=N/c2c(-c3ccc(OC)cc3)nc3n2CCS3)cc1 | 0 | 0 | ? | 0 | 0 | 15
COc1ccc(-c2noc(CCC(=O)NCc3cccnc3)n2)cc1 | 0 | 0 | 0 | 0 | 0 | 0
COc1cc(C2Nc3c(F)cccc3C3C=CCC32)cc(Br)c1OC (stereo not drawn) | 0 | 0 | 20µM | 0 | 0 | 0
CCCn1cc(S(=O)(=O)c2ccccc2)c(=O)c2cc(F)c(N3CCN(C)CC3)cc21 | 0 | 0 | 0 | 0 | 0 | 0
Cc1ccc(NC(=O)NCCOCCn2c(=O)oc3ccccc32)c(C)c1 | - | 0 | 0 | - | - | -
O=C(NC1CCCCC1)c1cccs1 | 0 | 0 | 0 | 0 | 0 | 24.3
CCn1c(SCC(=O)N/N=C/C=C/c2ccco2)nc2ccccc21 | 0 | 0 | 14.1µM | 0 | 0 | 0
Cc1occc1-c1nnc(SCC(=O)Nc2ccccn2)o1 | 38 | 0 | 0 | 0 | 0 | 17
Cc1nn(-c2ccccc2)c(N2CCCC2)c1/C=N/NC(=S)Nc1ccccc1F | 98 | 0 | 0 | 0 | 0 | 72
Clc1ccc(COc2cccc(CNCc3ccncc3)c2)cc1 | 0 | 0 | 0 | 0 | 0 | 0
CC(C)C(=O)NNc1nc2ccccc2s1 | 51.4 | 0 | 0 | 0 | 0 | 37.7
COc1ccc(N2C(=O)CC(Nc3ccc(N4CCOCC4)cc3)C2=O)c(OC)c1 (stereo not drawn) | 0 | 0 | 28µM | 0 | 0 | 0
Cc1ccc2c(C(=O)CCl)c(C)[nH]c2c1 | 0 | 0 | 1.41µM | 0 | 0 | 0
Cc1ccc(NCc2cccnc2)cc1 | 0 | 0 | ? | 0 | 0 | 0
COCCN1C(=O)CCC1(C)C(=O)Nc1ccc2c(c1)OCCO2 (stereo not drawn) | - | 0 | - | - | - | -
CN(C)c1ccc(/C=C/C(=O)c2ccc(O)cc2)cc1 | - | 0 | - | - | - | -
Cc1c(C(=O)NCc2cccc(Cl)c2)sc2ncnc(N(C)C3CCCCC3)c12 | - | 0 | 0 | - | - | -
Cc1ccccc1C(=O)Nc1nnc(SCC(=O)NC2CC2)s1 | 64 | 0 | 0 | 0 | - | 30
Cc1ccc2cccc(OCCOCCOc3ccccc3Br)c2n1 | 0 | 0 | 0 | 0 | 0 | 0
CCOc1c2ccc(C(=O)NCCc3ccc(C)cc3)cc2nn1CC | 0 | 0 | 0 | 0 | 0 | 0
Cc1nnc(Sc2cc(NCCCO)c([N+](=O)[O-])c3nonc23)s1 | 0 | 0 | 0.316µM | 0 | ? | 0
Cc1c(C(=O)Nc2cc(F)ccc2F)sc2nc3n(c(=O)c12)CCCCC3 | 0 | 0 | 0 | 0 | - | 36
COc1ccc(OC)c(NC(=O)CSC2=Nc3ccccc3C3=NC(CCC(=O)NCCc4ccccc4)C(=O)N23)c1 (stereo not drawn) | - | 0 | 0 | - | - | -
O=C(NCCc1ccc(Cl)cc1)c1ccc2c(c1)OCO2 | 83 | 0 | 0 | 0 | 0 | 43
SMILES | Shiga inhibitor | TbPYK inhibitor | Sm TGR inh | LmPK inh | FBPA Giardia inh | CHX counter
CC(C)c1cc(C(N)=O)c(NC(=O)c2cccc(COc3ccc(Cl)cc3)c2)s1 | 200 | 0 | 0 | 0 | 0 | 70
Cc1ccc(NC(=O)Cn2c(=O)n(-c3ccc(C)cc3)c(=O)c3c2cnn3C)cc1 | - | 0 | 0 | - | - | -
O=C(N/N=C/c1ccccc1OCc1ccccc1)c1cccnc1 | 0 | 0 | 0 | 0 | 0 | 12.6
Clc1ccc(-c2csc(-c3ccno3)n2)cc1 | 0 | 0 | 0 | 0 | 0 | 22.9
COc1cccc(CN2CCC(n3nccc3NC(=O)CCOc3ccccc3)CC2)c1O | - | 0 | - | - | - | -
CS(=O)(=O)n1nc(OC(=O)c2cccs2)cc1N | 0 | 0 | 40µM | 0 | 0 | 0
CN(CCC#N)C(=O)COC(=O)c1ccccc1C(=O)c1ccc(Cl)c([N+](=O)[O-])c1 | 0 | 0 | 13µM | 0 | 0 | 0
CC[C@H](C)[C@H](NC(=O)[C@H](CC(=O)O)NC(=O)[C@H](CC(C)C)NC(=O)[C@H](Cc1cnc[nH]1)NC(=O)[C@H](C)NC(=O)[C@H](Cc1ccccc1)NC(=O)[C@H](Cc1ccc(O)cc1)NC(=O)[C@@H](NC(=O)[C@H](C)NC(=O)[C@H](CCC(=O)O)NC(=O)[C@H](CCCCN)NC(=O)[C@H](CC(=O)O)NC(=O)[C@H](CCSC)NC(=O)[C@H](CC(C)C)NC(C)=O)C(C)C)C(=O)N[C@H](C(=O)N[C@@H](Cc1c[nH]c2ccccc12)C(=O)O)[C@@H](C)CC | 0 | - | - | - | 0 | 0
CO/N=C(\C(=O)N[C@@H]1C(=O)N2C(C(=O)[O-])=C(C[N+]3(C)CCCC3)CS[C@@H]12)c1csc(N)n1 | - | 0 | - | - | 0 | -
Cn1cc(CCCC(=O)NCc2ccccc2Cl)c2ccccc21 | - | 0 | 0 | - | - | -
CCc1ccc(Nc2nc(-c3cc4cccc(OC)c4oc3=O)c(CC)s2)cc1 | - | 0 | 0 | - | - | -
CC1(C)CN=C(N(Cc2ccccc2)C(=O)Nc2ccccc2)S1 | 76 | 0 | 0 | 0 | 0 | 65
CN(C)c1ccc(/C=C/C(=O)c2cccnc2)cc1 | 72.0 | 0 | 0 | 0 | 0 | 41.7
COc1cccc(N/C=C/C(=O)c2ccc(C)cc2)c1 | 62.6 | 0 | 0 | 0 | 0 | 20.7
C/C(=N\NC(=O)C1CCCC1)c1ccc(Cl)cc1 | 52 | 0 | 0 | 0 | - | 41
O=[N+]([O-])c1ccc(O)c(N=Cc2sc3ccccc3c2O)c1 | 61 | 0 | 0 | 0 | ? | 60
O=C(/C=C/c1ccco1)NC(=S)Nc1ccc(N2CCOCC2)c(Cl)c1 | 0 | 0 | 40µM | 0 | 0 | 0
O=C(CSc1nc(=O)[nH]c2c1CCC2)Nc1cc(C(F)(F)F)ccc1Cl | - | 0 | 0 | - | - | -
CC(=O)CC1OC(=O)C(Br)=C1NCc1ccccc1 (stereo not drawn) | 0 | 0 | 3.5µM | 0 | 0 | 22
O=C(Nc1nc(-c2ccccc2)cs1)c1cccs1 | 123 | 0 | 0 | 0 | 0 | 88
COc1ccnc(CSC(N)=Nc2ccc(F)cc2)c1 | 66 | ? | 45µM | 0 | ? | 31
COCc1ccc([C@@H]2C[C@H]3CN(Cc4cccnc4)C(=O)[C@]34CCCN24)o1 | 0 | 0 | 44.7µM | 0 | 0 | 0
COc1ccc(S(=O)(=O)N(C)C[C@H]2Oc3c(NC(=O)c4ccncc4)cccc3C(=O)N([C@H](C)CO)C[C@@H]2C)cc1 | - | 0 | - | - | - | -
Cc1cc(C)cc(NC(=O)CSc2nc3c([nH]c4ccccc43)c(=O)n2-c2ccc(F)cc2)c1 | - | 0 | 0 | - | - | -
CN1CCc2c(sc(NC(=O)c3ccc([N+](=O)[O-])o3)c2C(N)=O)C1 | 25.5 | 0 | ? | 0 | - | 27.4
SMILES | Shiga inhibitor | TbPYK inhibitor | Sm TGR inh | LmPK inh | FBPA Giardia inh | CHX counter
CC(=O)n1cc([C@@H]2C=C(C(=O)NCc3ccccc3)O[C@H](OCCCCO)C2)c2ccccc21 | 0 | 0 | 50µM | 0 | 0 | 0
COc1ccc(NC(=O)CSc2nnc(-c3ccccc3Cl)n2Cc2ccco2)c(OC)c1 | 0 | 0 | 35µM | 0 | 0 | 0
Cc1c(NC(=O)CN2C(=O)NC(CCc3ccccc3)C2=O)c(=O)n(-c2ccccc2)n1C (stereo not drawn) | 0 | 0 | 22µM | 0 | 0 | 0
Cc1nc2n(c(=O)c1CCN1CCC(c3noc4cc(F)ccc34)CC1)CCC[C@@H]2O | - | 0 | - | - | - | -
CC(C)NC(=S)N/N=C/c1cc(Br)ccc1O | 0 | 0 | 0 | 0 | 0 | 0
O=C(Cn1nnc2ccccc21)c1ccc(Cl)cc1 | 54 | 0 | 0 | 0 | 0 | 41
CC1CCN(C(=O)CSc2nc3ncccc3[nH]2)CC1 | 0 | 0 | 0 | 0 | - | 20
Cc1ccc(CNC(=O)C2CCN(S(=O)(=O)c3ccc4[nH]c(=O)ccc4c3)CC2)cc1 | - | 0 | 0 | - | - | -
CCN(CC)S(=O)(=O)c1cc(C(=O)Nc2ccccc2[N+](=O)[O-])ccc1Cl | 41.4 | 0 | 0 | 0 | 0 | 27.1
O=C(NC(=S)N1CCCCCC1)c1ccccc1 | 0 | 0 | 0 | 0 | - | 0

Compound activity as filed in PubChem BioAssay.
